Source: the supplement of paper PMC6522484
± gives the standard deviation of the averaged measurements.

Legend:
DLD1 [1] = assay: cell viability (CellTiter-Glo) relative to plate median (fraction of plate median); higher = more viable cells; conditions: 5 µM; treatment time 24 h; reporter: 7TFP
Outline: (§1)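 Cells were seeded in 384-well plates; these were colorectal cancer lines stably transduced with lentiviral 7TFP or TCF4/Wnt firefly luciferase reporters. After 24 h, library compounds went in at a final 5 µM, and exposure lasted 24 h. Parallel plates were then read for firefly luciferase or CellTiterGlo luminescence, each well normalised to its plate median, with two independent replicates averaged.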

HCT116 = assay: as above; conditions: 5 µM; treatment time 24 h; reporter: TCF4/Wnt
Outline: as §1

SW480 [2] = assay: as above; conditions: 5 µM; treatment time 24 h; reporter: 7TFP
Outline: as §1

DLD1 [3] = assay: TCF/Wnt firefly luciferase reporter signal relative to plate median (fraction of plate median); higher = higher Wnt reporter signal; conditions: 5 µM; treatment time 24 h; reporter: 7TFP
Outline: as §1

SW480 [4] = assay: as above; conditions: 5 µM; treatment time 24 h; reporter: 7TFP
Outline: as §1

SMILES	cell viability (DLD1 [1])	cell viability (HCT116)	cell viability (SW480 [2])	TCF/Wnt firefly luciferase reporter signal (DLD1 [3])	TCF/Wnt firefly luciferase reporter signal (SW480 [4])
CC(C)[C@H](N)C(=O)OCCOCn1cnc2c(=O)nc(N)[nH]c21	1.01 ± 0.028	0.879 ± 0.12	0.938 ± 0.0071	0.969 ± 0.16	0.876 ± 0.11
O=C1C(CC[S+]([O-])c2ccccc2)C(=O)N(c2ccccc2)N1c1ccccc1 (stereo not given)	1.07 ± 0.028	1.09 ± 0.064	1.035 ± 0.0071	0.857 ± 0.079	0.885 ± 0.089
Nc1ccc(S(=O)(=O)Nc2ccnn2-c2ccccc2)cc1	1.03 ± 0.058	1 ± 0.052	0.939 ± 0.013	1 ± 0.011	1.06 ± 0.057
CN(C)CCCN1c2ccccc2Sc2ccc(C(F)(F)F)cc21	1.07 ± 0.17	0.993 ± 0.081	1.04 ± 0.028	0.957 ± 0.034	0.959 ± 0.17
CC(=O)OC[C@H]1O[C@@H](Oc2cc(OC(C)=O)c3c(=O)cc(-c4ccc(OC(C)=O)cc4)oc3c2)[C@H](OC(C)=O)[C@@H](OC(C)=O)[C@@H]1OC(C)=O	1.02 ± 0.021	1.11	0.992 ± 0.054	1.07 ± 0.13	0.938 ± 0.036
O=C(/C=C/c1ccc(O)c(O)c1)O[C@@H]1C[C@](O)(C(=O)O)C[C@@H](O)[C@H]1O	0.9805 ± 0.0064	0.95 ± 0.071	0.9255 ± 0.0092	0.931 ± 0.096	0.9705 ± 0.0064
CC(=O)N(O)CCCCCNC(=O)CCC(=O)N(O)CCCCCNC(=O)CCC(=O)N(O)CCCCCN	0.987 ± 0.015	0.95 ± 0.032	0.89 ± 0.073	0.869 ± 0.067	1.06 ± 0.021
N=C(N)N/N=C/c1c(Cl)cccc1Cl	0.976 ± 0.028	1.02 ± 0.042	1.02 ± 0.014	1.02 ± 0.021	1.05 ± 0.064
NCCNCCNCCN	1.03	0.986 ± 0.049	1.01 ± 0.064	0.999 ± 0.058	1.03 ± 0.052
NCCCCNCCCN	0.936 ± 0.011	1.03	0.958 ± 0.05	1.12 ± 0.16	1.12 ± 0.13
CCCc1nc(C(C)(C)O)c(C(=O)OCc2oc(=O)oc2C)n1Cc1ccc(-c2ccccc2-c2nnn[nH]2)cc1	0.99 ± 0.015	0.978 ± 0.045	1.01 ± 0.047	1.11 ± 0.11	1.11 ± 0.042
COc1ccc(NS(=O)(=O)c2ccc(N)cc2)nn1	0.99 ± 0.057	1.09 ± 0.042	1.02 ± 0.032	1.12 ± 0.19	0.914 ± 0.14
C[C@H]1C[C@H]2[C@@H]3CCC4=CC(=O)C=C[C@]4(C)[C@@]3(F)[C@@H](O)C[C@]2(C)[C@@]1(O)C(=O)CO	0.973 ± 0.0099	1.03 ± 0.086	1.01 ± 0.016	0.938 ± 0.027	0.953 ± 0.0028
Nc1ccn([C@@H]2O[C@H](CO)[C@@H](O)[C@H]2O)c(=O)n1	0.977 ± 0.033	1.06 ± 0.057	1.06 ± 0.028	1.16 ± 0.064	1.05 ± 0.057
O=C(/C=C/c1ccccc1)c1ccc(O)cc1O	1 ± 0.025	0.984 ± 0.0071	0.99 ± 0.028	1.12 ± 0.071	1.07 ± 0.014
COc1cc(NS(=O)(=O)c2ccc(N)cc2)nc(OC)n1	0.9765 ± 0.0092	0.924 ± 0.031	0.956 ± 0.063	0.895 ± 0.28	0.8105 ± 0.0064

SMILES	cell viability (DLD1 [1])	cell viability (HCT116)	cell viability (SW480 [2])	TCF/Wnt firefly luciferase reporter signal (DLD1 [3])	TCF/Wnt firefly luciferase reporter signal (SW480 [4])
COc1c(-c2ccccc2)oc2c(ccc3occc32)c1=O	1.03 ± 0.035	1.09 ± 0.078	1.03 ± 0.021	1.09 ± 0.078	1.05 ± 0.014
COc1c2c(cc3occ(-c4ccc5c(c4)OCO5)c(=O)c13)OC(C)(C)C=C2	0.973 ± 0.067	0.951 ± 0.11	0.9305 ± 0.005	0.799 ± 0.37	0.607 ± 0.49
CC(C)(Oc1ccc(CCNC(=O)c2ccc(Cl)cc2)cc1)C(=O)O	1.05 ± 0.014	1.06 ± 0.064	1 ± 0.069	0.919 ± 0.016	0.986 ± 0.02
CN(C)CCC(c1ccccc1)c1ccccn1 (stereo not given)	0.973 ± 0.039	1 ± 0.18	0.963 ± 0.032	1.16 ± 0.035	1.055 ± 0.0071
NC(=O)N1c2ccccc2C=Cc2ccccc21	0.931 ± 0.098	1.01 ± 0.029	1.004 ± 0.0092	1.05 ± 0.042	0.937 ± 0.17
O=[N+]([O-])c1cccc2cn[nH]c12	1.015 ± 0.0071	0.987 ± 0.076	0.962 ± 0.047	1.1 ± 0.042	1.14 ± 0.021
CCCc1nc(C)c2c(O)nc(-c3cc(S(=O)(=O)N4CCN(CC)CC4)ccc3OCC)nn12	0.948 ± 0.022	1.02 ± 0.061	0.9505 ± 0.005	1.05 ± 0.021	1.07 ± 0.042
Cc1ccc(=O)n(-c2ccccc2)c1	0.911 ± 0.041	0.866 ± 0.096	0.945 ± 0.014	0.952 ± 0.17	1.08 ± 0.14
CCCCCC1C(=O)CCC1CC(=O)O (stereo not given)	1.02 ± 0.25	1.2 ± 0.18	1.105 ± 0.0071	1.06 ± 0.099	1.04 ± 0.058
O=C(O[C@@H]1Cc2c(O)cc(O)cc2O[C@@H]1c1cc(O)c(=O)c2c(O)c(O)cc([C@H]3Oc4cc(O)cc(O)c4C[C@H]3O)c2c1)c1cc(O)c(O)c(O)c1	1.04 ± 0.069	1.15 ± 0.028	1.01 ± 0.021	1.1 ± 0.057	1.04 ± 0.05
Cn1c(=O)[nH]c2[nH]cnc2c1=O	1.02 ± 0.042	1.04 ± 0.14	1.04 ± 0.072	0.964 ± 0.011	0.992 ± 0.025
CCC(=O)O[C@]1(C(=O)CCl)[C@@H](C)C[C@H]2[C@@H]3CCC4=CC(=O)C=C[C@]4(C)[C@@]3(F)[C@@H](O)C[C@@]21C	1.03 ± 0.035	0.9775 ± 0.0078	1.01 ± 0.035	0.896 ± 0.27	0.893 ± 0.027
Cc1cccc(Nc2ccccc2C(=O)O)c1C	1.03 ± 0.1	1 ± 0.038	1.07 ± 0.014	0.927 ± 0.052	1.01 ± 0.089
CCn1cc(C(=O)O)c(=O)c2cnc(N3CCNCC3)nc21	0.976 ± 0.049	0.943 ± 0.12	1 ± 0.025	0.891 ± 0.21	0.98 ± 0.13
C[C@H]1C[C@@H]2[C@H]([C@@H](O)C[C@@]3(C)[C@H]2CC[C@]3(O)C(=O)CO)[C@@]2(C)C=CC(=O)C=C12	1.01 ± 0.029	1.02 ± 0.056	1.04 ± 0.014	0.9235 ± 0.005	1.02 ± 0.062
